This passage reports % ACh max response results from PubChem BioAssay AID2665 (Vanderbilt High Throughput Screening Facility, 2010).

Assay [1] deals with Muscarinic acetylcholine receptor M1 (Rattus norvegicus) (UniProt P08482). The assay can be described thus: potentiation of ACh response at hM5 and rM1 – CHO cells, calcium, ACh EC10, single 30 µM, SAR follow-up (AID 2665).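 Further: 100% = response to a maximal acetylcholine concentration.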 The settings on record: rat M1 potentiation, CHO calcium; at 30 µM; stronger effect = higher value.
For assay [2], the target named is Muscarinic acetylcholine receptor M5 (Homo sapiens) (UniProt P08912). Described as above. The settings on record: CHO hM5 calcium flux, ACh EC10 potentiation; at 30 µM; stronger effect = higher value.

Active and inactive are the calls of the source. How the calls were made is not given here.

Sequence of Muscarinic acetylcholine receptor M5 (Homo sapiens) (P08912 whole entry, looked up): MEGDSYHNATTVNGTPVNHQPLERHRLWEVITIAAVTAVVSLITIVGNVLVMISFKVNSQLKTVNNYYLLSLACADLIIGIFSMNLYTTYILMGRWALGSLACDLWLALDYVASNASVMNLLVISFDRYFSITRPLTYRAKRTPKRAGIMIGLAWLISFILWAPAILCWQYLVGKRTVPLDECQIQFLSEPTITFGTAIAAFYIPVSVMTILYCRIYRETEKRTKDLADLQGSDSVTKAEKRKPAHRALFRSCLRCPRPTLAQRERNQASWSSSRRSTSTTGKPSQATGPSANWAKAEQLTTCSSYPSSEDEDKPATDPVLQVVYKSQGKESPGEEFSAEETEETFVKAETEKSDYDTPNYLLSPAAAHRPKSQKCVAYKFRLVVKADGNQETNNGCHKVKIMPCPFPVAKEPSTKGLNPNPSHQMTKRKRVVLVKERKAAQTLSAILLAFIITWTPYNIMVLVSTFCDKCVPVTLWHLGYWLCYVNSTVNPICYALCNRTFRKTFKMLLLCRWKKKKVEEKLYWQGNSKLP

For the compound `O=C1C(=O)N(Cc2ccc(Br)cc2F)c2ccc(F)cc21`, the % ACh max response in assay [1] was 70.5%; in assay [2], 64% (active).
In the same order, the values of `COc1cccc(CN2C(=O)C(=O)c3c(Cl)ccc(Cl)c32)c1` are 13.3% and 35.1% (inactive).
With `Cc1ccccc1CN1C(=O)C(=O)c2cccc(Cl)c21`, the % ACh max response is 32.8% in assay [1] and 32.6% (inactive) in assay [2].
In the same order, the values of `O=C1C(=O)N(Cc2ccccc2Cl)c2ccc(F)cc21` are 41.4% and 39.9% (active).
Take `COc1ccccc1-c1ccc(CN2C(=O)C(=O)c3ccccc32)cc1`: the % ACh max response is 47.6% in assay [1] and 58.1% (active) in assay [2].
For the compound `O=C1C(=O)N(Cc2ccc(OC(F)(F)F)cc2)c2ccc(F)cc21`, the % ACh max response is 59.8% in assay [1] and 58.4% (active) in assay [2].
Regarding `COc1ccc(CN2C(=O)C(=O)c3cc(F)ccc32)cc1`, the % ACh max response in assay [1] is 41.1%; in assay [2], 38.3% (active).
For the compound `O=C1C(=O)N(Cc2ccc(C(F)(F)F)cc2)c2c(Cl)cccc21`, the results for the % ACh max response in assay [1] and in assay [2] were 67% and 70.8% (active), respectively.
As for `Cc1cccc2c1N(Cc1ccccc1F)C(=O)C2=O`, the % ACh max response in assay [1] was 24.9%; in assay [2], 24.6% (inactive).
In the case of `O=C1C(=O)N(Cc2c(F)cccc2F)c2ccc(F)cc21`, the % ACh max response is 27.6% in assay [1] and 31.1% (inactive) in assay [2].
As to `O=C1C(=O)N(Cc2ccc(-c3ccc(Cl)nc3)cc2)c2ccccc21`, the % ACh max response was 37.1% in assay [1] and 47.8% (active) in assay [2].
Regarding `O=C1C(=O)N(Cc2ccc(F)cc2F)c2c(Cl)cccc21`, the % ACh max response in assay [1] is 64.6%; in assay [2] it was 61.6% (active).
Taken in the same sequence, the figures for `O=C1C(=O)N(Cc2ccc(Br)cc2)c2ccc(OC(F)(F)F)cc21` were 13.2% and 47.6% (active).
In the case of `O=C1C(=O)N(Cc2ccccc2Cl)c2ccccc21`, the results for the % ACh max response in assay [1] and in assay [2] were 43.4% and 42% (active), respectively.
Taken in the same sequence, the figures for `O=C1C(=O)N(Cc2ccc(OC(F)(F)F)cc2)c2ccc(Cl)cc21` were 31.3% and 47.1% (active).
On to `O=C1C(=O)N(Cc2ccccc2C(F)(F)F)c2ccccc21`, for which the % ACh max response in assay [1] is 37.9%; in assay [2], 40.2% (active).
For the compound `O=C1C(=O)N(Cc2ccc(C(F)(F)F)cc2)c2c(F)cccc21`, the % ACh max response was 60.9% in assay [1] and 71.1% (active) in assay [2].
Taken in the same sequence, the figures for `O=C1C(=O)N(Cc2ccc(Br)cc2)c2ccc(Cl)cc21` were 26.1% and 32% (inactive).
As to `COc1ccc(CN2C(=O)C(=O)c3cc(OC(F)(F)F)ccc32)cc1`, the % ACh max response was 12.7% in assay [1] and 60.7% (active) in assay [2].
For `Cc1ccc2c(c1)C(=O)C(=O)N2Cc1ccc(C(F)(F)F)cc1`, the % ACh max response is 22.9% in assay [1] and 35.5% (inactive) in assay [2].
Consider `O=C1C(=O)N(Cc2ccc(OC(F)(F)F)cc2)c2c(Cl)ccc(Cl)c21`, for which the % ACh max response was 16% in assay [1] and 23.2% (inactive) in assay [2].
Turning to `O=C1C(=O)N(Cc2ccccc2C(F)(F)F)c2c(Cl)cccc21`, the % ACh max response in assay [1] is 31.1%; in assay [2], 14% (inactive).
On to `O=C1C(=O)N(Cc2c(F)cccc2F)c2ccccc21`, for which the results for the % ACh max response in assay [1] and in assay [2] were 36.6% and 17.4% (inactive), respectively.
`O=C1C(=O)N(Cc2ccc(-c3ccc(Cl)cc3)cc2)c2ccccc21`: the % ACh max response is 45.1% in assay [1] and 6.53% (active) in assay [2].
Turning to `O=C1C(=O)N(Cc2c(F)cccc2F)c2ccc(Cl)cc21`, the % ACh max response was 27.3% in assay [1] and 31.8% (inactive) in assay [2].
As for `COc1ccc(CCN2C(=O)C(=O)c3ccccc32)cc1`, the % ACh max response is 38.6% in assay [1] and 51.7% (active) in assay [2].
For the compound `O=C1C(=O)N(Cc2ccccc2C(F)(F)F)c2c(Cl)ccc(Cl)c21`, the % ACh max response is 21.1% in assay [1] and 16% (inactive) in assay [2].
For `COc1cccc(CN2C(=O)C(=O)c3ccccc32)c1`, the figures for the % ACh max response in assay [1] and in assay [2] were 19.4% and 28% (inactive), respectively.
Turning to `Cc1ccccc1CN1C(=O)C(=O)c2c(Cl)ccc(Cl)c21`, the % ACh max response in assay [1] was 13.7%; in assay [2] it was 16.4% (inactive).
For `O=C1C(=O)N(Cc2ccccc2F)c2ccc(F)cc21`, the % ACh max response is 40.1% in assay [1] and 46.2% (active) in assay [2].
For the compound `O=C1C(=O)N(Cc2ccc(Br)cc2F)c2ccc(OC(F)(F)F)cc21`, the % ACh max response in assay [1] was 11.6%; in assay [2], 36.4% (inactive).
In the case of `O=C1C(=O)N(Cc2ccccc2C(F)(F)F)c2ccc(Cl)cc21`, the % ACh max response in assay [1] was 29.6%; in assay [2], 48.4% (active).
As to `O=C1C(=O)N(Cc2ccccc2F)c2c(Cl)ccc(Cl)c21`, the values for the % ACh max response in assay [1] and in assay [2] were 12.4% and 14.7% (inactive), respectively.
On to `Cc1ccc2c(c1)C(=O)C(=O)N2Cc1ccccc1Cl`, for which the % ACh max response in assay [1] is 16.8%; in assay [2] it was 24.3% (inactive).
Turning to `Cc1ccc2c(c1)C(=O)C(=O)N2Cc1ccc(Br)cc1F`, the % ACh max response in assay [1] is 22.3%; in assay [2] it was 27.8% (inactive).
Take `O=C1C(=O)N(Cc2ccc(Br)cc2)c2c(Cl)cccc21`: the % ACh max response in assay [1] is 29.9%; in assay [2] it was 44.3% (active).
For the compound `O=C1C(=O)N(Cc2ccc(Br)cc2F)c2ccccc21`, the % ACh max response is 49.2% in assay [1] and 48.5% (active) in assay [2].
For the compound `O=C1C(=O)N(Cc2ccccc2F)c2ccc(OC(F)(F)F)cc21`, the % ACh max response in assay [1] is 11.3%; in assay [2] it was 51.8% (active).
Take `O=C1C(=O)N(Cc2ccc(-c3ccc(Cl)c(Cl)c3)cc2)c2ccccc21`: the % ACh max response was 35.3% in assay [1] and 56.3% (active) in assay [2].
`COc1cccc(CN2C(=O)C(=O)c3cc(OC(F)(F)F)ccc32)c1`: the % ACh max response in assay [1] is 28.6%; in assay [2], 70.1% (active).
